CendR NRP1 mod: NRP-1/CendR interaction modulation; 0.85% of 360,000 active; FAM-RPARPAR peptide binding to NRP-1, fluorescence polarization; inhibition, % at 25 µM; O14786; AID 602438;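 active = inhibition or corrected inhibition above about 18%, plus a signal ratio from 0.5 to 1.5, limit read from the data, passing the limit was not always enough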
PDI turbidity: inhibitors of human protein disulfide isomerase | P07237 | PDI insulin aggregation turbidity, A650, 90 min | inhibition, % at 10 µM | 0.052% of 350,000 active | AID 588391;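 active = mean inhibition across replicates of 30% or more, whatever share of single replicates reach that level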
ERp5 inh: inhibitors of human ERp5. Q15084. ERp5 insulin aggregation, absorbance 650 nm, 90 min. inhibition, % at 9.99 µM. 0.05% of 350,000 active. AID 651711;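 active = mean replicate inhibition above about 25%, with every replicate also reaching it, limit read from the data, passing the limit was not always enough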
PglD DTNB: PglD (C. jejuni) enzyme inhibition; purified PglD enzyme, DTNB colorimetric CoA detection; inhibition, % at 12.5 µM; 0.098% of 360,000 active; AID 602405; in the data active = inhibition above about 16%, passing the limit was not always enough
ARNT-TACC3 inh: disrupts binding between human ARNT and TACC3; AlphaScreen His-ARNT PAS-B/GST-TACC3 binding, luminescence; TACC3 fragment carries E629A point mutation; Q9Y6A5; inhibition, % at 9.99 µM; 0.66% of 390,000 active;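 active = mean inhibition of replicates at least 50% and at least half of replicates each reaching 50%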;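 note: 0% = complete ARNT plus TACC3 wells and 100% = ARNT alone without TACC3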
ALR H2O2 inh: blocks human ALR sulfhydryl oxidase activity. P55789. purified ALR, DTT oxidation, H2O2 HRP-luminol luminescence. inhibition, % (concentration not given with the values). 3.8% of 290,000 active. AID 485317;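 active = mean replicate inhibition above about 79%, with every replicate also reaching it, limit read from the data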
Target sequence (P55789 whole entry, looked up): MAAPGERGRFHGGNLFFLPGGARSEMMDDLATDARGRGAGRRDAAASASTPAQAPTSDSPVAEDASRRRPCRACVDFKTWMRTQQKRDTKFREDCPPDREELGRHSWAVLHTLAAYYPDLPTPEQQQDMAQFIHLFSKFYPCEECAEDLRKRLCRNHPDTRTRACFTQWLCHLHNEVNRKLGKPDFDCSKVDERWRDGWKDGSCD
Starred values were filed as active, the others as inactive; · = not tested or not shown; ! = a repeat was not active. Many of the other results were omitted from the sample, so hits are more common in it than they were.

SMILES	CendR NRP1 mod	PDI turbidity	ERp5 inh	PglD DTNB	ARNT-TACC3 inh	ALR H2O2 inh
O=S(=O)(c1cccc(-c2nc3ccccc3s2)c1)N1CCOCC1	-7.4	1.8	·	1.5	-0.8	-19.6
COC(=O)c1ccccc1NC(=S)NC(=O)c1ccccc1	17.6	-1.1	·	1.3	21.7	98.2*
O=C(CS(=O)c1ccc(C(F)(F)F)cc1[N+](=O)[O-])Oc1ccccc1 (centres undefined)	-31.4	-0.2	·	11.6	-16.7	98.6*
O=C1Nc2ccccc2/C1=N\N=C\c1ccc(O)c(O)c1	21.6	1.3	-2.5	-0.1	16.6	98.7*
CN(C)CCCNc1cc(C(C)(C)C)nc2c(-c3ccccc3)cnn12	-4.1	1.4	4.4	5.1	-20.1	99.0*
Nc1cccc2c(O)cccc12	-3.5	7.3	2.1	·	1.7	-4.3
Cc1cc(C)c(S(=O)(=O)Nc2ccc(O)cc2)cc1C	-2.7	11.5	·	-0.3	2.9	99.2*
O=C(c1c[nH]c2ccccc12)N1CCN(c2ccccc2)CC1	-32.0	12.5	-1.2	·	0.4	87.4*
COC(=O)c1cccc(NC(=S)NCc2ccco2)c1	-9.8	1.4	-2.2	-7.1	4.7	-12.4
CCOC(=O)N1CCN(C(=O)c2ccc3c(c2)N(CC)CCS3)CC1	6.4	·	-1.8	-4.7	-2.5	46.8
Cc1ccc2oc(C(=O)NCC3CCOCC3)c(C)c2c1	25.6*	5.1	0.5	3.2	·	-8.7
Cc1cc(CSC(=N)N)c(CSC(=N)N)cc1C	-0.6	-1.2	-6.9	·	-0.1	99.0*
CCn1c(SC(C)C(=O)Nc2nccs2)nnc1-c1ccncc1 (centres undefined)	23.5*	-0.5	0.8	-1.5	1.8	1.0
C[C@H](CO)N1C[C@H](C)[C@H](CN(C)CC2CC2)Oc2cc(C#Cc3ccccc3F)ccc2S1(=O)=O	·	·	-4.0	1.9	8.9	·
Cc1nc(Cc2nnc(SC(C)C(=O)N3c4ccccc4NC(=O)C3(C)C)o2)cs1 (centres undefined)	3.3	9.9	-5.1	0.4	·	·
CCOc1ccc(C2CC(c3ccc(CC)cc3)n3nc(N)nc3N2)cc1 (centres undefined)	43.5*	·	5.8	-3.3	3.7	-12.9
C[C@@H]1CCCCO[C@@H](CN(C)S(=O)(=O)c2cn(C)cn2)[C@H](C)CN([C@@H](C)CO)C(=O)c2cc(NS(=O)(=O)c3cn(C)cn3)ccc2O1	·	·	4.0	5.8	-0.3	·
CO[C@@H]1CN(C)C(=O)c2cc(NC(C)=O)ccc2OC[C@@H](C)N(Cc2ccc(F)cc2)C[C@@H]1C	·	·	10.6	-2.1	0.8	·
COc1cc(OC)nc(-n2ncc(Br)c(Br)c2=O)n1	8.1	-0.5	-3.6	·	-19.5	92.0*
O=C(Cc1ccncc1)NCC[C@@H]1CC[C@@H](NC(=O)Nc2cccc(F)c2)[C@@H](CO)O1	·	·	-3.5	-2.8	-4.0	·
Nn1c(SCC(=O)Nc2cccc(C(F)(F)F)c2)nncc1=O	10.5	6.3	-4.9	-2.1	0.5	97.4*
C[C@@H]1CCCCO[C@H](CN(C)S(=O)(=O)c2ccc(F)cc2)[C@@H](C)CN([C@@H](C)CO)C(=O)c2cc(NS(=O)(=O)c3ccccc3)ccc2O1	·	·	4.1	-3.2	-4.2	·
CC(C)CC#Cc1ccc2c(c1)O[C@H](CN(C)C(=O)c1cnccn1)[C@H](C)CN([C@@H](C)CO)S2(=O)=O	·	·	-1.0	2.9	-3.6	·
CCNc1nc(NCC)nc(N(C)N)n1	2.6	2.2	·	-1.9	70.2*	84.4*
CCCCNC(=O)c1onc(CSc2cccc3ccccc23)c1C(=O)O	-8.2	10.8	2.7	-4.0	-1.6	98.2*
Cc1ccccc1S(=O)(=O)N1CCCCN2[C@H](CO)[C@H](c3ccc(-c4ccccc4)cc3)[C@H]2C1	·	·	-1.9	2.2	7.3	·
O=C(Nc1ncc([N+](=O)[O-])s1)c1cccs1	-13.5	-4.7	-0.8	1.0	-19.1	97.0*!
C[C@H](CO)N1C[C@H](C)[C@@H](CN(C)S(=O)(=O)c2cn(C)cn2)OCCCC[C@H](C)Oc2ccc(NC(=O)c3ccccc3)cc2C1=O	·	·	4.6	-0.9	-5.6	·

Source: PubChem
